Our source for the growth inhibition values is PubChem BioAssay (NCI).

The panel holds about 79,000 compounds, 15% with a hit somewhere; the sample as a whole holds those more often. Unmarked numbers belong to inactive results. The source made the active and inactive calls. Rule as the data show it: active = growth inhibition above about 70%; inactive = the rest.

The nature of test [1]: NCI Yeast Anticancer Drug Screen. Data for the rad50 strain (AID 155).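 Also: 0% = growth of vehicle-only cultures of the same strain.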 The conditions noted are these: S. cerevisiae rad50 strain growth inhibition; at 50.0 µM; active compounds read high. Summed up:
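Growth of the mutant yeast was measured after compound exposure and referenced to vehicle-treated cultures.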

A short description of test [2]: NCI Yeast Anticancer Drug Screen. Data for the mec2-1 strain (AID 157). The conditions noted are these: S. cerevisiae mec2-1 strain, at 50.0 µM, active compounds read high. Summed up: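 Test agents were screened against the mec2-1 yeast strain, with defined DNA repair or cell cycle alteration. Growth was scored as inhibition against vehicle-only controls.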
A short description of test [3]: NCI Yeast Anticancer Drug Screen. Data for the sgs1 mgt1 strain (AID 161).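 Also: 0% = growth of cultures given vehicle only.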 To be noted: S. cerevisiae sgs1 mgt1 strain, at 50.0 µM, active compounds read high. Summed up:
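Test agents were incubated with a DNA-repair-mutant yeast strain. Growth was then read and compared against vehicle-treated controls.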

The nature of test [4]: NCI Yeast Anticancer Drug Screen. Data for the cln2 rad14 strain (AID 165).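 Also: 0% = growth equal to vehicle treated cultures.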 The conditions noted are these: S. cerevisiae cln2 rad14 strain, at 50.0 µM, active compounds read high. Summed up: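 Growth of compound-exposed yeast (cln2 rad14 genotype) measured and expressed as inhibition relative to vehicle.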
Test [5] in a line: NCI Yeast Anticancer Drug Screen. Data for the bub3 strain (AID 167). The conditions noted are these: S. cerevisiae bub3 mutant strain, at 50.0 µM, active compounds read high. Summed up: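 Whole-cell yeast assay. The mutant strain was incubated with compounds, and growth inhibition was determined by comparison with vehicle-treated cells.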
Test [6] can be described thus: NCI Yeast Anticancer Drug Screen. Data for the mlh1 rad18 strain (AID 175). The conditions noted are these: S. cerevisiae mlh1 rad18 strain growth inhibition; at 50.0 µM; active compounds read high. Summed up: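 In this whole-cell yeast screen, a strain with altered DNA damage repair is challenged with compound, and its growth is measured against matched vehicle-treated controls.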

Take `COC1C(O)CC(OC2CC(Oc3cc4cc5c(c(O)c4c(O)c3C)C(=O)[C@@H](OC3CC(OC4CC(OC6CC(C)(O)C(OC(C)=O)C(C)O6)C(O)C(C)O4)C(O)C(C)O3)[C@H]([C@H](OC)C(=O)[C@@H](O)[C@@H](C)O)C5)OC(C)C2OC(C)=O)OC1C` (stereo not given in full): the growth inhibition was 12.7% in test [1]; 24.9% in test [2]; 8.15% in test [3]; 60.2% in test [4]; 7.1% in test [5]; 29.2% in test [6].
Turning to `O=P(OCCCl)(OCCCl)OCCCl`, the growth inhibition in test [1] was -12.1%; in test [2] it was -19.4%; in test [3], -19.2%; in test [4] it was -54.6%; in test [5], 0.15%; in test [6] it was -5%.
For `c1ccc(C2(N3CCOCC3)CSC2)cc1`, the growth inhibition in test [1] is -6.05%; in test [2] it was -4.8%; in test [3], 1.15%; in test [4], -16.9%; in test [5] it was -44.6%; in test [6], -6.75%.
As for `NS(=O)(=O)c1cc(N(CCCl)CCCl)c([N+](=O)[O-])cc1[N+](=O)[O-]`, the growth inhibition was -72.8% in test [1]; -36.8% in test [2]; -12.5% in test [3]; 2.1% in test [4]; -16.1% in test [5]; -34.5% in test [6].
On to `CCNC(=O)Oc1c(Cl)cc(S(=O)(=O)F)cc1Cl`, for which the growth inhibition in test [1] was 43.6%; in test [2], 22.8%; in test [3] it was 32.1%; in test [4], 12.5%; in test [5] it was 16%; in test [6] it was 26.4%.
Take `CN(C)C1=C(N2CC2)C(=O)C(N(C)C)=C(N2CC2)C1=O`: the growth inhibition was 17.2% in test [1]; 9.9% in test [2]; 14.6% in test [3]; 9.3% in test [4]; 1% in test [5]; 23.7% in test [6].
For `CCCCNC(=O)CCl`, the growth inhibition was 13.4% in test [1]; 13.7% in test [2]; 9.15% in test [3]; -0.4% in test [4]; 9.3% in test [5]; 13.8% in test [6].
As for `O=NN1CCCNCC1`, the growth inhibition in test [1] was -4.2%; in test [2], -14.9%; in test [3] it was -4.65%; in test [4], -42.4%; in test [5], 15.4%; in test [6], 4.25%.
On to `Cc1cccc(C)c1NC(=O)C(=O)C1C(=O)NC(=O)NC1=O`, for which the growth inhibition in test [1] is -45.5%; in test [2] it was -2.6%; in test [3], -6%; in test [4] it was 15.8%; in test [5] it was -17.1%; in test [6], -31.9%.
With `CCCCCCCNC(c1ccccc1)C(O)c1ccccc1` (stereo not given), the growth inhibition in test [1] was 8.4%; in test [2], 10.4%; in test [3], 12.1%; in test [4], -40.2%; in test [5], 1.55%; in test [6] it was -3.05%.
For the molecule `CC(/C=C/C1OC(=O)C=CC1C)=C\C(C)C/C=C/C(C)=C/C(CO)C(=O)C(C)C(O)C(C)C/C(C)=C/C(=O)O` (stereo not given), the growth inhibition in test [1] is 73.1% (active); in test [2], 62.2%; in test [3], 81.9% (active); in test [4] it was 62.6%; in test [5], 77.6% (active); in test [6], 87.4% (active).
With `CCOC(=O)C(Cc1ccc(N(CCCl)CCCl)cc1)NC(=O)C(NC(C)=O)C(C)C` (stereo not given), the growth inhibition in test [1] is 36.9%; in test [2], 13.3%; in test [3], 33.2%; in test [4], 17.4%; in test [5], 29.7%; in test [6] it was 28.4%.
`Cc1cc(Nc2ccc(N(CCCl)CCCl)cc2)c(C)cc1O`: the growth inhibition in test [1] was 31.7%; in test [2], 10%; in test [3], 5.75%; in test [4], -5.85%; in test [5], -4.15%; in test [6] it was 6.8%.
Consider `CCN(CC)CCn1c(=O)n(C)c2ccccc21`, for which the growth inhibition is 2.75% in test [1]; -18.7% in test [2]; -13.3% in test [3]; -35% in test [4]; -1.65% in test [5]; 20.9% in test [6].
For `C1C[N-]CC[N-]1.C1C[N-]CC[N-]1.N#CS.[Ni+2]`, the growth inhibition was 5.1% in test [1]; 5.65% in test [2]; 1.4% in test [3]; -11.9% in test [4]; 7.6% in test [5]; -5.4% in test [6].
Consider `O=NNc1ccc(C(F)(F)F)cn1`, for which the growth inhibition in test [1] is -7.95%; in test [2], -6.95%; in test [3], -17.9%; in test [4], -5.75%; in test [5], -17.4%; in test [6] it was -15.2%.
As for `O=C(O)C(Br)CBr` (stereo not given), the growth inhibition in test [1] is 4.7%; in test [2] it was 17.6%; in test [3], 27.2%; in test [4] it was -13.2%; in test [5] it was -1.55%; in test [6] it was 34.5%.
Consider `C/C=C/C(=O)[O-].C/C=C/C(=O)[O-].N.N.N.N.[Co+3].[O-][Cl+3]([O-])([O-])[O-]`, for which the growth inhibition in test [1] was 0.2%; in test [2], -2.7%; in test [3] it was -7.2%; in test [4], 25.1%; in test [5], 7.3%; in test [6], -3.5%.
As to `CC(=O)Nc1cc(Cl)c([N+](=O)[O-])cc1C`, the growth inhibition was -14.9% in test [1]; -4.15% in test [2]; -12.4% in test [3]; -79.1% in test [4]; 0.75% in test [5]; 11.6% in test [6].
Turning to `Nc1ccc(S(=O)(=O)F)cc1`, the growth inhibition in test [1] is -22%; in test [2], -54%; in test [3] it was -34.6%; in test [4] it was 16.8%; in test [5] it was -35.3%; in test [6] it was -22.2%.
